Sampled rows, rich in hits. Any-hit rate of the full collection: about 1.1%.
DTT redox prof = compounds producing H2O2 with reducing agent – biochemical, NIH compound library profiling, artefact control for MLSCN library redox annotation, primary screen; DTT-dependent redox cycling H2O2, phenol red/HRP absorbance; 100% = 100 µM peroxide control, 0% = buffer; activation, % at 10 µM; hit rate 0.03% among 200,000;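 active means activation of at least 50% relative to the plate's high and low controls in the primary single-dose screen; inactive means activation below 50%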;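 further: compound incubated with DTT at 0.8 mM final as the reducing agent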
S1P4 antag = S1P4 receptor antagonists, primary screen, cell-based | Sphingosine 1-phosphate receptor 4 (Homo sapiens), O95977 | S1P4-expressing cells, antagonist mode, reporter read-out | hit rate 0.26% among 220,000 | inhibition, % at 4.98 µM | AID 1510, 2009; in the data active means inhibition above about 29%;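 further: 0% = wells stimulated with agonist and 100% = vehicle wells without agonist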
S1P3 antag = S1P3 receptor antagonists, primary screen, cell-based | CHO S1P3 NFAT-BLA reporter, FRET fluorescence, antagonist mode | inhibition, % at 4.98 µM | hit rate 0.27% among 170,000;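 active means inhibition above the plate cutoff, the mean inhibition of test wells on that plate plus 3 SD, cut at about 28% in these data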;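 further: cells challenged with S1P at its EC80 of 0.8 µM; blue over green emission ratio from cleaved BLA substrate after 4 h stimulation; 0% = S1P-stimulated wells and 100% = unstimulated DMSO-only wells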
Target sequence (Q99500 whole entry, looked up): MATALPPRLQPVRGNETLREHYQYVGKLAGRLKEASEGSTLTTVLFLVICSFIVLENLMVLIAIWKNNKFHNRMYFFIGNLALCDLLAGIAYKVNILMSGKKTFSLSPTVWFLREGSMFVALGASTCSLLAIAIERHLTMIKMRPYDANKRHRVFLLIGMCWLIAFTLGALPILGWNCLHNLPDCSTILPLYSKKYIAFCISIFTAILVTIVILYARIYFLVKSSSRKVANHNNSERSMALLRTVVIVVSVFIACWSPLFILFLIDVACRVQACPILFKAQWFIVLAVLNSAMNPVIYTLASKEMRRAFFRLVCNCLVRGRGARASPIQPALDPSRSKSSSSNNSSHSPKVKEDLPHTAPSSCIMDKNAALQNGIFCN
p97 inhibitor = inhibitors of human p97 ATPase, primary screen, biochemical. Transitional endoplasmic reticulum ATPase (Homo sapiens), P55072. recombinant p97 ATPase, Kinase-Glo ATP luminescence, 3 h. inhibition, % at 8 µM. hit rate 0.42% among 220,000; in the data active means inhibition above about 15%;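 further: 0% = DMSO vehicle and 100% = wells lacking enzyme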
S1P4 ag = S1P4 receptor agonists, primary screen, cell-based. Sphingosine 1-phosphate receptor 4 (Homo sapiens), O95977. S1P4-expressing cell line, agonist reporter assay. activation, % at 4.98 µM. hit rate 0.35% among 220,000. AID 1509, 2009; in the data active means activation above about 11%;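 further: 0% = DMSO vehicle and 100% = reference agonist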
UBC9 SUMO inh = inhibitors of in vitro SUMOylation cascade, primary screen, biochemical, HTRF, uHTS; HTRF SUMOylation assay, SAE1/SAE2 + UBC9; inhibition, % at 35 µM; hit rate 0.36% among 290,000; AID 2006, 2009; in the data active means inhibition above about 50%, passing the limit was not always enough
Target sequence (P63279 whole entry, looked up): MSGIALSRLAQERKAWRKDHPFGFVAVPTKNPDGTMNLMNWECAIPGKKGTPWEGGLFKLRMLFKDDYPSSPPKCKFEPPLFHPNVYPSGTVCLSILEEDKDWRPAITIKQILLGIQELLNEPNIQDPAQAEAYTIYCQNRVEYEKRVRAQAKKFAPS
Starred values were filed as active, the others as inactive; . = not tested or not shown; ! = repeats disagree.

SMILES	DTT redox prof	S1P4 antag	S1P3 antag	p97 inhibitor	S1P4 ag	UBC9 SUMO inh
CCn1cc([N+](=O)[O-])c(C(=O)N2CCCCCC2)n1	.	.	.	.	.	15
CCOC(=O)c1ccc(N=c2sc(C(=O)OC)cc(=O)n2CCCN2CCOCC2)cc1	-1	60*	1	3	0	-2
CCOc1ccc2nc(NC(=O)Nc3cccs3)sc2c1	0	12	58*	4	3	2
O=C(NC(Cc1ccccc1)C(=O)O)/C(=C\c1ccccc1)NC(=O)c1ccc(Br)o1 (configuration not stated)	.	.	.	.	.	42
CC(=O)Nc1ccc(NC(=O)Cc2sc(-c3cccnc3)nc2-c2ccc(C)cc2)cc1	0	3	9	15*	2	-14
CNc1nc(OCC(F)(F)F)nc(N2CCOCC2)n1	0	-5	.	2	0	-7
CC1=C(C(=O)N2CCCC(N3CCN(c4ccccc4F)CC3)C2)OCCO1 (configuration not stated)	.	.	.	.	.	-1
COc1ccccc1Oc1c(C)oc2c(CN3CCN(C)CC3)c(O)ccc2c1=O	-1	-14	-9	-1	1	52*
O=c1[nH]c2ccc(S(=O)(=O)Nc3ccc(-c4nnc5n4CCCCC5)cc3)cc2o1	2	-1	66*	6	-1	20
O=C(NCCCN1CCC(Cc2ccccc2)CC1)C1CCC(=O)N1C1CCCC1 (configuration not stated)	-1	-18	-36	6	0	16
CCOc1ccc(-c2onc(C(F)(F)F)c2-c2cscn2)c(O)c1	1	4	.	29*	-1	17
CCN(CC)C(=O)CSc1ncnc2c(-c3cccs3)nsc12	-8	-5	-26	-4	1	33
CC(/C=N/n1c(-c2ccco2)n[nH]c1=S)=C\c1ccco1	0	-17	-20	-4	1	64*
O=C(CSCc1cccc(CSCC(=O)Nc2ccccc2)n1)Nc1ccccc1	0	1	.	-2	2	-12
N=C1S/C(=C\c2ccco2)C(=O)N1c1nccs1	-1	14	-24	4	2	94*
N#C/C(=C\c1ccc(OCc2ccc(Cl)cc2)cc1)C(=O)Nc1cccc(C(=O)O)c1	.	.	.	.	.	54*
O=C(NCCCN1CCC(Cc2ccccc2)CC1)C1CC(=O)N(C2CCCC2)C1 (configuration not stated)	-3	-13	104*	3	0	-29
O=[N+]([O-])c1ccc2c(c1)N([O-])C1(CCCCC1)[N+]2=O	.	13	-13	6	2	54*
Cc1[nH]c(C)c(S(=O)(=O)Nc2cccc(Cl)c2C)c1C(=O)N1CCCC1	.	.	.	.	.	3
Cc1cc(OC(=O)c2ccccc2)n(CCC#N)n1	0	-1	102*	10	0	-10
Cc1oc2c(c(C)cc3oc(=O)c(CC(=O)N[C@H](C(=O)O)C(C)C)c(C)c32)c1C	.	.	.	.	.	51*
CN(C)CCCC(C)(O)C(C)(C)c1ccccc1 (configuration not stated)	0	-1	-5	15*	0	5
O=C1C2CCCN2C(c2cccc(F)c2)N1c1cccc(Cl)c1 (configuration not stated)	-2	-11	68*	0	1	-4
CCCC(=O)OCCNc1cc(SCc2ccco2)c2nonc2c1[N+](=O)[O-]	1	-6	-10	2	1	90*
O=C(CCCSc1ccccc1)Nc1nc(-c2ccco2)c(-c2ccco2)s1	0	0	-8	-1	0	79*
SMILES	DTT redox prof	S1P4 antag	S1P3 antag	p97 inhibitor	S1P4 ag	UBC9 SUMO inh
CN1CCN(S(=O)(=O)c2ccc(NC(=S)NC(=O)c3ccc(Cl)cc3)cc2)CC1	-4	-3	.	-1	13*	-7
CC(=O)C1=C(C)Nc2ncnn2C1c1ccc(Cl)cc1 (configuration not stated)	-1	-5	81*	1	5	-20
COc1ccc(Cn2c(=O)[nH]c3cc(C(=O)N4CCN(c5ccccn5)CC4)ccc3c2=O)cc1	1	-18	-21	-7	-2	13
N#Cc1c(N(CCO)CCO)nc(N)c2c(N)nc3c(c12)CC(=O)N3Cc1cccs1	.	1	-9	29*	0	99
CCN1C(=O)N(CC)c2cccc3cccc1c23	.	.	.	.	.	94
Cn1cnnc1SCCNS(=O)(=O)c1cccc([N+](=O)[O-])c1	.	.	.	.	.	-2
CCOc1ccccc1CN1C(=O)c2ccccc2C1C(=O)NCC1CCCO1 (configuration not stated)	1	-15	-9	4	2	-5
CCOC(=O)c1sc2nc3c(SCCC(=O)O)cc(C(=O)c4cc(OC)ccc4O)cn3c(=O)c2c1C	-2	-34	-11	-6	0	74*
CCn1nc([N+](=O)[O-])c(C(C#N)c2nc3ccccc3n2C)c(Cl)c1=O (configuration not stated)	0	-4	-3	5	-1	5
Fc1cccc(-n2c(-c3cccs3)nc3nc4ccccc4nc32)c1	.	-18	-17	6	2	55*
Cc1cc(C(=O)Nc2cccc(C)c2C)c2ccccc2n1	.	.	.	.	.	0
O=C(OCn1nnc2ccccc2c1=O)c1cc(-c2ccccc2Cl)nc2ccccc12	1	-10	-6	0	3	-5
O=C(N/N=C\c1cn[nH]c1-c1ccc(Cl)cc1)c1cccs1	.	5	2	8	0	52*
Cc1ccc2nc(-c3ccc(NS(=O)(=O)c4ccccc4)cc3)sc2c1	0	2	-13	-12	-1	-4
COc1cc2[nH]c3c(Cl)ncnc3c2cc1OC	-1	-22	18	7	0	7
O=S(=O)(c1cccs1)N1CCN(CC(O)COC2CCCc3ccccc32)CC1 (configuration not stated)	2	3	100*	-1	-2	14
COc1ccc(CC(=O)N/N=C/c2cccn2-c2ccc([N+](=O)[O-])cc2)cc1OC	0	-17	2	5	0	10
Cc1ccc(NC(=O)c2cnccn2)nc1	.	.	.	.	.	1

Compound activity as filed in PubChem BioAssay.
